SARS PLpro yeast – qHTS of Yeast-based Assay for SARS-CoV PLP | AID 485353, 2010 | Potency, µM (top dose mostly 32.9 µM), without a hit: at the highest dose activity, positive = growth rescue, usual class: activators | 330,000 compounds, 0.19% hits | S. cerevisiae expressing SARS-CoV PLpro, growth rescue; calls by dose curve; note: 0% is about no effect; nearly all actives have a fitted effect of over 55% in size
Pf growth 96h – Primary qHTS for delayed death inhibitors of the malarial parasite plastid, 96 hour incubation | P. falciparum luciferase reporter growth, 96 h | Potency, µM (series often up to 28.7 µM), for the others: at the top dose activity change, negative = inhibition, most hits filed as inhibitors | 320,000 compounds, 6.9% hits; note: % is set by controls: 0 for no effect and ±100 for the full control effect
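Parasite growth measured via integrated firefly luciferase reporter in P. falciparum. Infected erythrocytes at 2% hematocrit, 0.05% parasitemia final were treated 96 hours at 37 C under 5% CO2, and luminescence was read.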
NS1 function inh – qHTS Assay for Inhibitors of Influenza NS1 Protein Function. Potency, µM (series often up to 46.1 µM), for inactives: at the highest dose activity, positive = more growth. 270,000 compounds, 0.4% hits. AID 2326, 2010; calls by dose curve; note: actives are rising curves; nearly all actives have a fitted effect of over 50% in size
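A cell-based growth assay was used: compounds that relieve NS1-induced slow growth of budding yeast raise OD600. Assay medium was yeast nitrogen base with ammonium sulphate and -URA supplement, pH 6.0, with 2% galactose.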
Pf growth 48h – Primary qHTS for delayed death inhibitors of the malarial parasite plastid, 48 hour incubation. AID 504832, 2011. Potency, µM (titrated, usually from 28.7 µM), for the others: at the top dose activity change, negative = inhibition, hits mostly inhibitors. 310,000 compounds, 5.9% hits. P. falciparum luciferase growth in erythrocytes, 48 h; note: % is set by controls: 0 for no effect and ±100 for the full control effect
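A one-generation exposure of luciferase-tagged malaria parasites in RPMI 1640/Albumax erythrocyte culture, 37 C and 5% CO2. Inhibition is inferred from decreased luminescence after adding detection reagent.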
Active calls of the source: *; ? = inconclusive; . = not tested or not shown; [ ] = dose if it differs, or a comment. Hits are enriched below; roughly 10% of the tested compounds scored in any of these assays. Unless noted, calls come from the whole dose curve; as a rule, active = well fitted inhibition curve with a large enough effect; inconclusive = small, poorly fitted or top-dose-only effect, or another doubt; inactive = no such curve, though single readings can be large or run the other way. Potency is the fitted concentration of half-maximal effect.

SMILES	SARS PLpro yeast	Pf growth 96h	NS1 function inh	Pf growth 48h
Cc1cc(C(F)F)n2nc(C(=O)Nc3sc4c(c3C#N)CCC4)nc2n1	-1.7%	240.0%	-2.1%	49.0%
CCOC(=O)CC[C@H](NC(=O)Cn1cnc2c(SC)nc(N)nc21)C(=O)OCC	-5.1%	.	.	.
Cc1ccc(C(=O)NC(=S)Nc2ccc(N3CCN(C(=O)c4ccco4)CC3)cc2)cc1	-7.1%	5.22µM*	2.6%	?
COc1ccc(S(=O)(=O)N2CCCCC2)cc1NC(=O)c1ccc(CS(C)(=O)=O)cc1	-2.9%	-43.9%	.	?
O=C(NC(=S)Nc1ccccc1Cl)c1cncc(Br)c1	-6.8%	11.7µM*	-7.3%	0.0%
O=C(NNc1cc(N2CCOCC2)nc(N2CCOCC2)n1)c1ccc(Cl)c(Cl)c1	-3.8%	-14.8%	16.5%	-3.7%
O=[N+]([O-])c1ccccc1CNCCc1c[nH]c2ccccc12	-4.7%	-29.3%	-3.2%	2.94µM*
CCCCN(CC(=O)NC1CCCC1)C(=O)C(=O)Nc1ccc2c(c1)OCCO2	-1.0%	14.5%	-4.3%	9.8%
Cc1ccc(NC(=S)N2CCN(S(C)(=O)=O)CC2)cc1	9.8%	10.4µM*	1.4%	38.8%
CNS(=O)(=O)c1c(C)cc(C)c(N(C)S(=O)(=O)c2ccccc2)c1C	-0.8%	?	-7.6%	-22.8%
Cn1c(CCCCCN)nc2ccccc21	4.8%	10.4µM*	-5.9%	?
COc1cccc(NC(=O)CN2CC(c3ccccc3)CC2=O)c1 (stereo not drawn)	?	15.2%	-4.8%	.
CC(=O)N1CCN(c2ccc(NC(=O)c3ccc([N+](=O)[O-])cc3Cl)cc2)CC1	-3.5%	-16.6%	9.1%	0.0%
CCN(c1ccccc1)S(=O)(=O)c1ccc(NN)nc1	3.7%	?	.	13.1µM*
CCCc1nc2ccccc2c(=O)n1/N=C/c1ccc(O)cc1	0.0%	?	-8.2%	11.7µM*
O=C(COc1ccccc1)N=C1SC2CS(=O)(=O)CC2N1c1ccc(F)cc1 (stereo not drawn)	19.5%	35.2%	2.3%	19.6%
COC(=O)c1cc(NC(=O)CN(c2cccc(OC)c2)S(=O)(=O)c2ccccc2)ccc1Cl	-2.2%	-18.2%	25.1%	-18.4%
Cc1ccc(C(=O)CSc2n[nH]c(-c3ccco3)n2)cc1C	-8.5%	?	-14.6%	2.8%
Cc1cc(C)c(S(=O)(=O)N2CCCC(C(=O)NC3CC3)C2)c(C)c1 (stereo not drawn)	1.7%	95.4%	1.6%	-10.6%
COc1ccc(NC(=O)CN(c2ccc(OC)c(Cl)c2)S(=O)(=O)c2ccccc2)c(OC)c1	0.3%	11.7µM*	?	?
Oc1ccccc1C1NCc2ccccc2-n2cccc21 (stereo not drawn)	-0.4%	26.0%	-0.8%	13.1µM*
CNC(=S)N(CCc1ccc(OC)c(OC)c1)Cc1cc2c(C)cc(C)cc2[nH]c1=O	-5.8%	11.7µM*	10.5%	?
Cn1cc(CNC(=O)c2ccc3nc(Cc4ccccc4F)oc3c2)cn1	-5.5%	13.4%	-8.5%	29.8%
COc1ccc(OC)c(C2C(C(=O)c3cccs3)=C(O)C(=O)N2CCN2CCOCC2)c1 (stereo not drawn)	-2.1%	-2.2%	0.4%	5.4%
CCOP(=O)(c1ccccc1)c1nc(-c2ccccc2Cl)oc1N1CCCCC1 (stereo not drawn)	-33.0%	?	-6.0%	6.57µM*
SMILES	SARS PLpro yeast	Pf growth 96h	NS1 function inh	Pf growth 48h
COc1ccc(C2N(S(=O)(=O)c3ccccc3)CCN2S(=O)(=O)c2ccc(C)cc2)cc1 (stereo not drawn)	?	9.28µM*	12.6%	.
C[C@H](O)c1[nH]c2cc(F)ccc2c1[C@H](C)O	0.8%	?	13.9%	?
CCn1cc(C(=O)NC2CC3CCC2C3)c(=O)c2ccc(C)nc21 (stereo not drawn)	-3.4%	5.22µM*	-6.4%	-12.5%
COc1ccc(C(=O)NNC(=O)CSc2nnc(COc3ccccc3)n2C)cc1	-2.7%	-11.5%	4.4%	-26.0%
COc1ccc(CN(Cc2cccn2C)C(=O)c2cc3cc(OC)ccc3[nH]2)cc1	-5.0%	?	3.5%	?
Cc1oc(-c2cccs2)nc1CN1CC[C@@](O)(c2ccccc2)[C@H]2CCCC[C@@H]21	0.1%	3.5%	-1.3%	0.0%
Cc1c(Cl)cccc1-c1ccc(/C=N/n2cnnc2)o1	-15.8%	8.28µM*	-79.2%	.
CCN(CC)c1ccc2ccc(=O)oc2c1	-0.7%	9.28µM*	-7.8%	-34.3%
Cc1ccc(C)c(NC(=O)C2CCN(C(=O)c3cccs3)CC2)c1	-0.8%	?	-4.9%	17.1%
CCc1cccc(NS(=O)(=O)c2ccc3c(c2)N(C)CCO3)c1	-3.5%	-19.6%	-7.9%	-2.0%
COc1ccc(Cn2c(C)nc3ccc([N+](=O)[O-])cc3c2=O)cc1	-2.7%	?	-2.0%	7.3%
CCCOc1ccc(C(=O)CCN2CCN(C(=O)OCC)CC2)cc1	-5.2%	?	.	10.8%
CCN1c2ccccc2-c2nc3ccccc3n2C1c1cccs1 (stereo not drawn)	-74.4%	3.7µM*	-47.2%	8.28µM*
COC(=O)C1=C(C)N(Cc2ccccc2)C(=NCCc2cccnc2)N[C@H]1c1ccccc1	-5.8%	14.7µM*	-25.8%	?
Cc1ccc(C(=O)Nc2ccc(N3CCN(C(=O)c4ccco4)CC3)cc2)c(Cl)c1	-2.6%	8.7%	-2.2%	13.1µM*
Cc1cc(C)cc(-c2nnc(SCC(=O)Nc3cc(C)on3)o2)c1	-0.2%	?	.	3.5%
COc1cccc(-c2nn(C)c3sc(C(=O)NCCCN(C)Cc4ccccc4)cc23)c1	1.1%	57.4%	-2.2%	2.08µM*
Cc1cc(C)n(C(C)CC(=O)Nc2ccc3c(c2)OCCO3)n1 (stereo not drawn)	9.6%	-7.5%	-7.2%	20.2%
O=C(NCc1cccnc1)/C(=C/c1ccccc1)NC(=O)c1ccccc1	0.2%	-3.0%	-1.2%	3.1%
COC(=O)C1=C(c2ccccc2OCc2ccccc2)C[C@@H]2CC[C@H]1N2C(=O)NCCN1CCOCC1	-0.5%	4.65µM*	.	?
CCOC(=O)c1sc(NC(=O)CSc2nccc(C)n2)nc1C	-0.6%	0.0%	-0.4%	-21.3%
CCC(C(=O)OCC(=O)N(CCOC)c1c(N)n(Cc2ccccc2)c(=O)[nH]c1=O)c1ccccc1 (stereo not drawn)	1.4%	?	10.2%	-5.9%
O=C(c1ccc(Br)o1)N1N=C(c2ccc(Cl)cc2)CC1c1ccco1 (stereo not drawn)	-3.6%	9.28µM*	0.3%	?
CCN1C(=O)[C@H]2[C@@H](c3ccc(-c4ccccc4)cc3)N[C@@](C)(C(=O)OC)[C@H]2C1=O	2.4%	?	.	9.28µM*
CC(C)(C)[C@]1(O)CCN2CC3c4ccccc4CCc4cccc(c43)[C@@H]2C1 (stereo partly drawn)	.	12µM*	-18.1%	13.5µM*
CCN1C(=O)[C@H]2[C@@H](c3ccc(-c4cccc(Cl)c4)cc3)N[C@@](C)(C(=O)OC)[C@H]2C1=O	0.6%	?	.	13.1µM*
COc1ccccc1OCCSc1ncnc2nc[nH]c12	-1.5%	11.7µM*	1.6%	3.7%

Assay outcomes deposited in PubChem by National Center for Advancing Translational Sciences (NCATS).
